Laboratory results: PubChem BioAssay
Inconclusive results are not listed. Calls of active or inactive are those of the source. Unless noted, the limit is not given here; nearly all actives have AC50 up to about 26 µM.

Experiments:
[1] = viability loss in pontine glioma line – cell-based, SU-DIPG-XXV, MIPE5.0, CellTiter-Glo, qHTS, dose response (AID 1347065); conditions: CellTiter-Glo ATP luminescence;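 also: cells exposed to compound for 48 hours before ATP readout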
[2] = JHH-DIPG-1 glioma cell viability, MIPE5.0 library, CellTiter-Glo luminescence, qHTS (AID 1347067); conditions: JHH-DIPG-1 glioma viability, CellTiter-Glo ATP luminescence;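 also: cells exposed to compound for 48 hours before readout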
[3] = growth inhibition of DIPG cells – cell-based, MIPE5.0 library, qHTS (AID 1347068; cut-off not given, nearly all actives have IC50 up to about 30 µM;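 as to IC50: cells exposed to compound for 48 hours before viability readout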); conditions: SU-DIPG-XXV viability

Compound: CNC(=O)Cn1cc(-c2ccc3c(c2)C(F)CC32NC(=O)N(CC(=O)N(Cc3ccc(F)cc3)C(C)C(F)(F)F)C2=O)cn1 (centres undefined)
- outcome [1]: inactive
- outcome [2]: inactive
- outcome [3]: inactive

Compound: CCOCOC[C@H](C[C@H](C)C(=O)NO)NC(=O)c1ccc(Oc2ccccc2)cc1
- outcome [1]: inactive
- outcome [2]: inactive
- outcome [3]: inactive

Compound: CN1CCN(C(=O)c2ccc(-c3ccc4c(C=O)c(O)ccc4c3)s2)CC1
- AC50 [1]: 16.6 µM (active)
- outcome [3]: inactive

Compound: C[C@@H]1CC2C3C[C@H](F)C4=CC(=O)C=C[C@]4(C)[C@@]3(F)[C@@H](O)C[C@]2(C)[C@@]1(OC(=O)c1ccco1)C(=O)SCF (some centres undefined)
- AC50 [1]: 20.9 µM (active)
- outcome [3]: inactive

Compound: Cc1nc(-c2cccnc2)sc1C(=O)Nc1ccccc1-c1cn2c(CN3CCOCC3)csc2n1
- outcome [1]: inactive
- outcome [3]: inactive

Compound: C[C@H](NC(=O)c1c(N)nn2cccnc12)c1cc2cccc(C#Cc3cnn(C)c3)c2c(=O)n1-c1ccccc1
- AC50 [1]: 12.9 µM (active)
- outcome [3]: inactive

Compound: Cc1ccc(Nc2nnc(Cc3ccncc3)c3ccccc23)cc1Br
- AC50 [1]: 14.8 µM (active)
- AC50 [2]: 18.6 µM (active)

Compound: O=C1Nc2nc(-c3c(O)cccc3OCC3CC3)cc([C@@H]3CCCNC3)c2CO1
- AC50 [1]: 18.6 µM (active)
- AC50 [2]: 26.3 µM (active)
- IC50 [3]: 13.2 µM (active)

Compound: O=c1c(-n2ccnn2)c[nH]n1-c1cc(N2CCOCC2)ncn1
- AC50 [1]: 20.9 µM (active)
- outcome [2]: inactive

Compound: CC(C)[C@@H](CS(=O)(=O)C(C)C)N1C(=O)[C@@](C)(CC(=O)O)C[C@H](c2cccc(Cl)c2)[C@H]1c1ccc(Cl)cc1
- AC50 [1]: 18.6 µM (active)
- AC50 [2]: 23.5 µM (active)

Compound: Cc1cc(Nc2ncnc3ccc(NC4=NC(C)(C)CO4)cc23)ccc1Oc1ccn2ncnc2c1
- AC50 [1]: 14.8 µM (active)
- outcome [3]: inactive

Compound: COc1ccccc1C(=O)Nc1cc2c(cc1N1CCCCC1)n(C)c(=O)n2C
- AC50 [1]: 18.6 µM (active)
- outcome [3]: inactive

Compound: CC(C)(CNC(=O)c1cccc(-c2noc(C(F)(F)F)n2)c1)c1coc(-c2ccccc2)n1
- AC50 [1]: 20.9 µM (active)
- outcome [3]: inactive

Compound: CN1CC[C@@H](c2c(O)cc(O)c3c(=O)cc(-c4ccc(C(F)(F)F)cc4Cl)oc23)[C@@H]1CO
- AC50 [1]: 23.5 µM (active)
- outcome [2]: inactive

Compound: Cc1cccc(-c2[nH]c(CNc3ccccc3F)nc2-c2ccc3ncnn3c2)n1
- outcome [1]: inactive
- outcome [3]: inactive

Compound: COC(=O)C1C2CC3c4[nH]c5cc(OC)ccc5c4CCN3CC2CC(OC(=O)c2cc(OC)c(OC)c(OC)c2)C1OC (centres undefined)
- AC50 [1]: 20.9 µM (active)
- AC50 [2]: 23.5 µM (active)
- outcome [3]: inactive

Compound: CC1CCC(n2c3cnccc3c3cnc(Nc4ccc5c(n4)CCN(C(=O)CO)C5)nc32)CC1 (centres undefined)
- outcome [1]: inactive
- outcome [2]: inactive
- outcome [3]: inactive

Compound: Cn1ncc2cc(-c3cnc(N)c(Cl)c3N3CCC4(CCNC4=O)CC3)ccc21
- AC50 [1]: 20.9 µM (active)
- outcome [2]: inactive

Compound: C=CC(=O)Nc1ccc(F)c(-c2ncnc3[nH]cc(C(=O)OCC)c23)c1
- AC50 [1]: 18.6 µM (active)
- AC50 [2]: 18.6 µM (active)

Compound: CN1CCN(CCCNc2ncc(Cl)c(-c3cc4c(C(=O)NC5CC5)cccc4s3)n2)CC1
- AC50 [1]: 23.5 µM (active)
- outcome [3]: inactive

Compound: Cc1ccc(-c2ccc(C)cn2)nc1
- outcome [1]: inactive
- outcome [2]: inactive
- outcome [3]: inactive

Compound: O=C(NCCCNC(=O)c1ccc[nH]c1=O)c1cc(-c2ccccc2)on1
- outcome [1]: inactive
- AC50 [2]: 14.8 µM (active)
- outcome [3]: inactive

Compound: CC(C)(O)CNc1nc(Nc2ccnc(C(F)(F)F)c2)nc(-c2cccc(C(F)(F)F)n2)n1
- AC50 [1]: 14.8 µM (active)
- outcome [3]: inactive

Compound: CCNCc1nc2c(N)nc3ccccc3c2n1CC(C)(C)O
- outcome [1]: inactive
- outcome [2]: inactive
- outcome [3]: inactive

Compound: Cc1nc(C)c(CN2CCN(C(c3ccc(F)cc3)c3ccc(F)cc3)CC2)nc1C
- AC50 [1]: 23.5 µM (active)
- outcome [2]: inactive
- outcome [3]: inactive
